Inconclusive results are not listed. Calls of active or inactive are those of the source. Calls come from the whole dose curve; as a rule, active = well fitted inhibition curve with a large enough effect in the repeat runs; inconclusive = weak or mixed curves; inactive = no such curve, though single readings can be large or run the other way.
Molecular target: Cytochrome P450 2C9 (Homo sapiens) (UniProt P11712)
Assay: Cytochrome P450 family 2 subfamily C member 9 (CYP2C9) small molecule antagonists: luciferase biochemical (cell-free) qHTS assay (AID 1645842); note: nearly all actives have a fitted effect of over 55% in size
Conditions: P450-Glo CYP2C9 enzyme assay, luciferin luminescence; series mostly up to 57.4 µM
Procedure: National Center for Advancing Translational Sciences [NCATS] Assay Overview: Cytochrome P450 (CYP) enzymes are membrane-bound hemeproteins that play a key role in metabolism of drugs and xenobiotics. Assaying the effect of chemicals on CYP isozymes is useful to minimize the adverse drug reactions and toxicities in drug development process. Chemical compounds were tested for their effect on CYP enzyme activities by using P450-Glo (TM) screening systems (Promega Corporation, Madison, WI). These systems provide a luminescent method containing proluciferin substrates and are converted to luciferin products by CYP isozymes. The luciferin products formed are detected with a luciferin detection reagent, and the amount of light produced is proportional to CYP activity. P450-Glo (TM) CYP2C9 screening system (Catalog. No. V9790) was used to detect the compounds that interfere in CYP2C9 activity.
Assay Protocol Summary: Two ul of enzyme-substrate mix supplemented with 0.4% Bovine Serum Albumin was dispensed into medium binding white/solid 1536-well plates (Greiner Bio-One North America Inc., Monroe, NC) using a Flying Reagent Dispenser (FRD, Aurora Discovery, San Diego, CA). […] The assay plates were incubated at room temperature for 10 min. Then 2 ul of NADPH regeneration solution was added to each well of the assay plates using an FRD and incubated at 37C for 1 h. The reaction was stopped by adding 4 ul of detection reagent using an FRD and after 20 min incubation at room temperature, the luminescence signal was measured using a ViewLux plate reader (Perkin Elmer, Shelton, CT). Data were expressed as relative luminescence units.
Potency is the fitted concentration of half-maximal effect.

Chain of Cytochrome P450 2C9 (Homo sapiens) (P11712 whole entry, looked up): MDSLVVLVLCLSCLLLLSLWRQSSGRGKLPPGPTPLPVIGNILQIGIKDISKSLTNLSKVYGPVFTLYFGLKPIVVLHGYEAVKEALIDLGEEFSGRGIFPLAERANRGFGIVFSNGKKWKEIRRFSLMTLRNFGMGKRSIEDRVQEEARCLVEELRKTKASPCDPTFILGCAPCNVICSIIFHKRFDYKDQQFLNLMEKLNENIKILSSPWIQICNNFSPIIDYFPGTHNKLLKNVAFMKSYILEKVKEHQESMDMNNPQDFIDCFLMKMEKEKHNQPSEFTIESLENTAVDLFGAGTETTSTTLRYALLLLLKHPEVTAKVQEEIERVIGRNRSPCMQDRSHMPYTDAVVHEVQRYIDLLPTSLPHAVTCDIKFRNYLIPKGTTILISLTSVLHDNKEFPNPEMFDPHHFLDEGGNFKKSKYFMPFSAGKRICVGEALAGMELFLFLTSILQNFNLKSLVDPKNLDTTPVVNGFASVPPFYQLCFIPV

| Compound | Potency |
| --- | --- |
| O=S(=O)(c1ccccc1)c1cnc2c(N3CCNCC3)cccc2c1 | 0.338 µM (active) |
| CCC(Nc1ncnc2nc[nH]c12)c1nc2cccc(F)c2c(=O)n1-c1ccccc1 (stereo not given) | 13.5 µM (active) |
| Nc1ccc(-c2cccc3c(=O)cc(N4CCOCC4)oc23)cc1 | 9.52 µM (active) |
| COC(C(=O)N1Cc2[nH]nc(NC(=O)c3ccc(N4CCN(C)CC4)cc3)c2C1)c1ccccc1 (stereo not given) | inactive |
| Cc1ccc(-c2ccc3c(ccc4sc5c(c43)NC[C@@H](C)NC5=O)n2)cn1 | inactive |
| Cc1nc(Nc2n[nH]c3c2CN(C(=O)NC(CN(C)C)c2ccccc2)C3(C)C)c2sccc2n1 (stereo not given) | 13.5 µM (active) |
| CNC(=O)c1cc(Oc2ccc3nc(N[C@@H]4CCCC[C@H]4O)sc3c2)ccn1 | 8.49 µM (active) |
| O=C1CCC(c2ccccc2)(C2CCN(Cc3ccc(I)cc3)CC2)C(=O)N1 (stereo not given) | inactive |
| CC1(c2nc3c(C(N)=O)cccc3[nH]2)CCCN1 (stereo not given) | inactive |
| CNC(=S)NS(=O)(=O)c1cc(CCNC(=O)c2cc(Cl)ccc2OC)ccc1OC | 6.74 µM (active) |
| CS(=O)(=O)N1CCC(NC(=O)c2[nH]ncc2NC(=O)c2c(Cl)cccc2Cl)CC1 | 21.3 µM (active) |
| CCN1CCN(Cc2ccc(Nc3ncc(F)c(-c4cc(F)c5nc(C)n(C(C)C)c5c4)n3)nc2)CC1 | inactive |
| CC(=O)NC[C@H]1CN(c2ccc(N3CCN(C(=O)CO)CC3)c(F)c2)C(=O)O1 | inactive |
| c1ccc(-c2ncc(CN3CCN(c4ncccn4)CC3)[nH]2)cc1 | 2.13 µM (active) |
| O=C1CSc2ccccc2N1Cc1cccc(C(F)(F)F)c1 | inactive |
| Cc1cc(C(=O)Nc2cccc(C(=O)Nc3cccc(C(F)(F)F)c3)c2)on1 | 3.79 µM (active) |
| CCNC(=O)Nc1ncc(-c2cc(-c3c(C)cc(OC)cc3C)nc(-c3cnccn3)n2)s1 | 3.79 µM (active) |
| COc1ccc(-c2cnc3ccc(NCc4ccc(S(N)(=O)=O)cc4)nn23)cc1OC | 6.74 µM (active) |
| C=C(F)c1sc(CNCCCNc2cc(=O)c3ccccc3[nH]2)c(C)c1Br | 2.13 µM (active) |
| O=C(CCc1nnc2n(Cc3ccc(Cl)cc3)c(=O)c3ccccc3n12)NCCC1=CCCCC1 | 4.77 µM (active) |

| Compound | Potency |
| --- | --- |
| Cc1cccc2c1NC(=O)C2(c1ccc(O)cc1)c1ccc(O)cc1 | 9.52 µM (active) |
| COC(=O)N1CCC(n2ncc3c(N4CCOCC4)nc(-c4ccc(NC(=O)Nc5ccc(CO)cc5)cc4)nc32)CC1 | 6.74 µM (active) |
| CC(Cc1cc2c(c(C(N)=O)c1)N(CCCO)CC2)NCCOc1ccccc1OCC(F)(F)F (stereo not given) | inactive |
| O=C(CSc1nc2c(c(=O)n1-c1ccccc1)SCC2)Nc1ccc(-c2ccccc2)cn1 | 0.379 µM (active) |
| O=C(CCCCN1CCOCC1)Nc1ccc(-c2cccnc2)cc1 | inactive |
| CN[C@H](C(=O)N[C@H](C(=O)N(C)[C@H](/C=C(\C)C(=O)O)C(C)C)C(C)(C)C)C(C)(C)c1ccccc1 | inactive |
| COc1ccc(CCO[C@@H]2CCCC[C@H]2N2CC[C@@H](O)C2)cc1OC | inactive |
| CN1CCC(Nc2nc(Nc3ccc(Oc4ccccc4)cc3)c3c(=O)[nH]cc(Br)c3n2)CC1 | 16.9 µM (active) |
| COc1ccc2cc(C(C)C(=O)Oc3ccc(C(N)=S)cc3)ccc2c1 (stereo not given) | 21.3 µM (active) |
| O=C(C(c1ccccc1)c1ccccc1)N1CCN(CC(O)COc2cccc3ncccc23)CC1 (stereo not given) | 12 µM (active) |
| CCC(COC)n1nnc2c(Nc3ccc(OC)cc3C)nc(C)cc21 (stereo not given) | 7.56 µM (active) |
| CCCC(=O)C1CCN(c2ncnc3c2CN(C(=O)c2ccc(-c4ccccc4)cc2)CC3)CC1 | 3.01 µM (active) |
| NC(=O)C(CCC(F)(F)F)N(Cc1ccc(-c2ncon2)cc1F)S(=O)(=O)c1ccc(Cl)cc1 (stereo not given) | 1.51 µM (active) |
| O=C(c1cn(Cc2cncn2Cc2ccc(Br)cc2)cc1-c1cccc2ccccc12)N1CCOCC1 | 1.69 µM (active) |
| Cc1cccc(C)c1OCc1cc(C(=O)N2CCC(c3ccncc3)CC2)no1 | 0.338 µM (active) |
| Cc1cccc(/C=N/Nc2cc(N3CCOCC3)n3nc(-c4ccncc4)cc3n2)c1 | 1.34 µM (active) |
| CC(C)c1nnc(-c2ccc(-c3ccccc3)nc2)n1-c1cccc2nonc12 | 13.5 µM (active) |
| COc1ccccc1NC(=O)OCC1CCN(C(=O)OC(C)(C)C)CC1 | inactive |
| Cc1cccc(C)c1-n1c(=O)c2cnc(Nc3ccc(N4CCN(C)CC4)cc3)nc2n2c3ccccc3nc12 | 8.49 µM (active) |
| Cn1nc(C(C)(C)C)cc1C(=O)NC(Cc1cccc(Cl)c1)C(=O)NCC#N (stereo not given) | 15.1 µM (active) |
